# RecA intein inh: Mtb RecA intein splicing inhibitors, primary screen, biochemical, fluorescence, HTS; Protein RecA (Mycobacterium tuberculosis (strain ATCC 25618 / H37Rv)), P9WHJ3; cell-free RecA intein splicing; inhibition, % (test concentration not listed); 290,000 tested, 0.75% active; in the data active means inhibition above about 30%;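 further: 0% = vehicle wells and 100% = reference inhibitor control wells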
# FBA Mtb inh: Mtb FBA enzyme inhibitors, primary screen, biochemical, fluorescence, strain H37Rv | inhibition, % at 1 µM | purified M. tuberculosis FBA, fluorescence read-out | 360,000 tested, 2.3% active | Fructose-bisphosphate aldolase (Mycobacterium tuberculosis (strain ATCC 25618 / H37Rv)), …; in the data active means inhibition above about 27%;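 further: 0% = vehicle and 100% = reference inhibitor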
# GDH-TPI counter: GDH-TPI coupling enzyme inhibitors, primary screen, artefact control for M. tuberculosis FBA inhibitor project, biochemical, absorbance, full deck. 360,000 tested, 1.2% active. AID 588335, 2011. inhibition, % at 4.8 µM. GDH-TPI coupled enzyme counterscreen, NADH absorbance; in the data active means inhibition above about 30%;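 further: 0% = DMSO wells and 100% = wells lacking the enzyme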
# UGM FP inh: M. tuberculosis UGM enzyme inhibitors, primary screen, biochemical, fluorescence polarization, single point. purified UGM, fluorescence polarization probe displacement. 320,000 tested, 0.06% active. UDP-galactopyranose mutase (Mycobacterium tuberculosis (strain ATCC 25618 / H37Rv)), …. inhibition, % at 10 µM; in the data active means inhibition above about 10%, passing the limit was not always enough
# Target sequence (P9WIQ1 whole entry, looked up): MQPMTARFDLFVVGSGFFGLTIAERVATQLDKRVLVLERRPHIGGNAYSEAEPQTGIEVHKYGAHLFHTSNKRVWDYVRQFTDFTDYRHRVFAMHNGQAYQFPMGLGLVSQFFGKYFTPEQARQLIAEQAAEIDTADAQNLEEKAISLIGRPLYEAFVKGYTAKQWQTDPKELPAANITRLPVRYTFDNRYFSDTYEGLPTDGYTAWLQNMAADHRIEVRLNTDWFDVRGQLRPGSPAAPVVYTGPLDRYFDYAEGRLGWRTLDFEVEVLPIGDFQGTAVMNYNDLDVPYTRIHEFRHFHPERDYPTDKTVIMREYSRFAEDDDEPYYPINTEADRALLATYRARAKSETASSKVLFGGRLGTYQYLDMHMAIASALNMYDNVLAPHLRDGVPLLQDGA
# Vc quorum ag: inducers of Vibrio cholerae quorum light production without autoinducers, primary screen, BH1578 luxS cqsA deficient, single point | V. cholerae BH1578 lux reporter, luminescence, 6 h | activation, % at 18.7 µM | 350,000 tested, 0.16% active; in the data active means activation mostly above about 9.7%, no sharp cut-off
# Rv3671c protease: Rv3671c serine protease inhibitors, primary screen, biochemical, fluorescence polarization, M. tuberculosis H37Rv; 320,000 tested, 0.048% active; P9WHR9; inhibition, % at 5.96 µM; in the data active means inhibition above about 38%;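 further: extracellular domain of Rv3671c used as enzyme; 0% = enzyme with DMSO and 100% = no enzyme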
# GFP chromophore: counter-screen: blocks GFP chromophore formation, dose response, counter-screen, biochemical, fluorescence, homogeneous. shares compounds with RecA intein inh. cell-free GFP chromophore formation. EC50, µM. 2,100 tested, 83% active. AID 434968, 2010; call rule not given here
# * = called active by the depositor; i = inactive; ? = inconclusive; . = no result given. Hits are enriched below; roughly 4.1% of the tested compounds scored in any of these assays.
SMILES,RecA intein inh,FBA Mtb inh,GDH-TPI counter,UGM FP inh,Vc quorum ag,Rv3671c protease,GFP chromophore
O=C1NC(=Nc2ccc(O)cc2)S/C1=C\C=C\c1ccco1,8,-10,8,1,i,4,.
COc1c(OC(C)=O)ccc(/C=C/c2ccc3cccc(OC)c3n2)c1[N+](=O)[O-],18,-4,26,0,-1,-9,.
COc1ccccc1N(Cc1ccccc1)S(=O)(=O)c1cccc(C(=O)NCC2CCCO2)c1 (configuration not stated),.,0,6,-3,i,-23,.
COc1ccc(-c2noc(CCCC(=O)NC3CCCCC3)n2)cc1,-2,-2,-8,-2,0,-5,.
CC(=O)NC(c1ccc(Cl)cc1)c1c(O)ccc2ccc(O)cc12 (configuration not stated),59*,8,0,-1,0,-5,12*
CCN(C(=O)COC(=O)c1cc2c(s1)CCCC2)c1c(N)n(Cc2ccccc2)c(=O)[nH]c1=O,.,-1,-2,3,0,-12,.
CC(N)C(=O)NC(C(=O)NC(C)C(=O)Nc1cccc2ccccc12)C(C)C (configuration not stated),.,10,18,.,i,.,.
Fc1ccc(Nc2nc(NCc3ccco3)c3ccccc3n2)cc1,49*,2,-2,1,-1,3,18*
C/C(=N\NC(=O)c1cc2ccccc2cc1O)c1ccccn1,-2,4,20,0,0,18,.
CC(CNc1ccccc1O)C(=O)O (configuration not stated),50*,0,2,3,0,-14,17*
COC(=O)c1sc(-c2ccc(Cl)cc2)cc1NC(=O)/C=C/C(=O)O,70*,0,21,0,0,-1,27*
O=C(COC(=O)CNS(=O)(=O)c1ccc(Br)cc1Cl)Nc1ccc(N2CCOCC2)cc1,-2,0,-2,-2,i,3,.
Cc1ccc2c(c1)-c1c(ssc1=S)C(C)(C)N2C(=O)CSc1nncn1C,47*,-1,12,-1,.,-5,13*
COC(=O)c1ccccc1NC1=C/C(=N\S(=O)(=O)c2ccc(C(=O)O)cc2)c2ccccc2C1=O,63*,-7,12,0,0,-92,?
CC1=NN(c2ccc(Cl)cc2)C(=O)C1C(c1cccc(O)c1)c1c(C)[nH]n(-c2ccc(Cl)cc2)c1=O (configuration not stated),88*,-1,6,0,0,-18,2.3*
CC(=O)n1cc(N(C(=O)CCl)c2ccc(C)cc2)c2ccccc21,91*,3,-5,-1,0,-3,1.7*
COc1cc(C)ccc1OCCCOc1ccccc1Cl,3,-2,8,-2,i,9,.
O=C(CN1C(=O)NC2(CCCC2)C1=O)Nc1ccccc1N1CCCCC1,1,-2,-9,-2,i,1,.
Cc1c(C(=O)Nc2cccnc2)oc2ccc(Br)cc12,0,-1,17,-1,0,-13,.
COc1ccc(NC(=O)C2(C)Cc3c(-c4cccc(C(N)=O)c4)ccnc3O2)cc1OC (configuration not stated),.,2,-2,.,0,.,.
CCSc1c([N+](=O)[O-])c(=O)n(-c2ccccc2)c2ccccc12,40*,-8,-6,-1,i,-9,>38
CN(C)/C=C/C(=O)c1ccc(Oc2ncccn2)cc1,-1,1,24,2,-1,-7,.
O=C(CCC(=O)c1ccccc1)NC1CCCN(Cc2ccccc2F)C1 (configuration not stated),-1,2,11,-3,i,-13,.
CC(=O)N1CCN(C(=O)c2cc(-c3cccc4ccccc34)nc3ccccc23)CC1,0,6,6,1,i,6,.
CCOC(=O)c1c(NC(=O)/C=C/C(=O)O)sc(C)c1-c1ccc(C)c(C)c1,78*,1,14,1,i,-4,14*
SMILES,RecA intein inh,FBA Mtb inh,GDH-TPI counter,UGM FP inh,Vc quorum ag,Rv3671c protease,GFP chromophore
O=C(Cc1ccccc1)c1c[nH]c(C(=O)C(Cl)(Cl)Cl)c1,69*,-1,-14,-1,i,-5,37*
CCn1c(/C=C/c2cc[n+](C)cc2)nc2ccccc21,-10,6,13,2,0,-5,.
CS(=O)(=O)c1ccc(C(=O)OCc2nnc(-c3ccccc3)o2)cc1[N+](=O)[O-],73*,3,3,.,-1,.,14*
O=[N+]([O-])c1ccc2nc(Cl)nc(-c3ccccc3)c2c1,47*,-2,10,-2,0,.,>38
Cc1ccc(S(=O)(=O)N2CCN(C(=O)c3nn(C(C)C)c(=O)c4ccccc34)CC2)cc1C,-7,0,2,3,0,1,.
N#CC1=C(N)Oc2n[nH]c(-c3ccncc3)c2C1c1ccsc1 (configuration not stated),54*,5,5,2,0,-9,38*
Cc1[nH]nc2c1C1(CCC3(CC1)OCCO3)C(C#N)=C(N)O2,74*,0,2,2,2,5,>38
O=C1NC(=O)C(=Cc2cc3c(cc2[N+](=O)[O-])OCO3)C(=O)N1,39*,4,22,1,i,-5,>38
CC1(C)c2ssc(=S)c2-c2ccccc2N1C(=O)CSC1=NCCS1,51*,-3,2,-3,-4,4,4.6*
Cc1ccc(C2C(C#N)=C(N)Oc3n[nH]c(-c4cccs4)c32)cc1 (configuration not stated),66*,2,7,-3,-1,-33,7.6*
Cc1cccc(Nc2nnc(SCC(=O)NC(=O)CN3CCCC3=O)s2)c1,.,3,12,0,-1,-6,.
COc1ccc(/C=C/C(=O)Nc2ccc3c(c2)CCC3)cc1OC,3,-1,28,-2,0,-21,.
OC(COC(c1ccc(Cl)cc1)c1ccc(Cl)cc1)CN1CCc2ccccc2C1 (configuration not stated),30*,-1,-4,-1,i,-4,>38
CC(C)c1nnc(NC(=O)c2nc(S(=O)(=O)Cc3ccc(F)cc3)ncc2Cl)s1,82*,-2,3,-4,0,-5,16*
O=C(c1ccc(Cl)cc1)c1c[nH]c(C(=O)C(Cl)(Cl)Cl)c1,80*,-1,-6,1,0,-4,3.9*

# Assay outcomes deposited in PubChem BioAssay by several laboratories.
